The subject of the assay is Trypanosoma cruzi. Nature of the assay: Trypanosoma cruzi phosphomannomutase and mannose-1-phosphate guanylyltransferase assay. It is filed as functional. More on the design: scale not given: direction of the effect not stated beside the values. To be noted: 10 µM.
As to `CCn1cc(Br)c(C(=O)NCc2cccnc2)n1`, the Percent Effect is 0.885%.
Next, `Cn1nc2c(cc1=O)CN(CCc1nc3ccccc3c(=O)[nH]1)CC2`: 8.23%.
Next, `COc1cccc2c1OCC(CNC(=O)CSc1nc(N)n[nH]1)C2` (centres undefined): 3.62%; `COCCCNC(=O)CN(C)C(=O)c1cc(C)ccc1N(C)C(C)C`: 0.65%.
Next, `c1ccc2sc(CN3CCCC3c3noc(C4CC4)n3)nc2c1` (centres undefined): -2.88%; `COCCO[C@@H]1CCN(Cc2csc(C)n2)[C@H]1Cc1ccccc1`: -3.03%; `C[C@@H]1CN(C(=O)c2ccsc2)C[C@]12CCN(c1ccsc1)C2=O`: -3.54%.
Consider `CC(O)CC(C)(C)CNC(=O)NCc1cccc(-n2cncn2)c1` (centres undefined), for which the Percent Effect is 2.64%.
Next, `Cc1c(C(=O)NCC(C)C)nnn1-c1cccc2c1CCN(C)C2`: -0.682%; `COc1ccc(CNCC(C)Oc2ccccn2)cc1Br` (centres undefined): 5.3%; `Cc1ccc(CN2CCc3ncc(CNS(C)(=O)=O)n3CC2)o1`: -5.56%.
Next, `Cc1nc(CN2CCCC(NCc3c(C)nc4sccn34)C2)no1` (centres undefined): -1.31%.
Next, `Cc1cn2nc(N3CCCN(Cc4noc(C)n4)CC3)sc2n1`: -2.97%.
As to `CC(NC(=O)NCCNc1cnccn1)c1cccs1` (centres undefined), the Percent Effect is 2.81%.
Next, `CCOCC1CN(Cc2cccc(C#N)c2)Cc2nccn2C1` (centres undefined): -2.38%; `COc1ccc(OCc2nc(C(=O)N3CC[C@H](O)[C@@H](O)C3)co2)cc1`: -3.09%; `O=C(CN1CCCC1Cn1cncn1)NCCc1c(F)cccc1F` (centres undefined): 11.9%.
As to `CN(C)c1ncnc2c1CCN(CC1CCOC1)CC2` (centres undefined), the Percent Effect is -3.42%.
Next, `CC(C)N(CC(N)=O)Cc1csc(COc2ccc(F)cc2)n1`: 7.65%; `Cc1nc(CN2CCCN(C(=O)c3ccccn3)CC2)oc1C`: -0.686%.
In the case of `O=C(c1cccnc1N1CCOCC1)N1CCCC1Cn1cccn1` (centres undefined), the Percent Effect stood at 1.47%.
Next, `CCN(C(=O)CN(C)C(c1cccc(F)c1)c1ccccn1)C1CC1` (centres undefined): 6.74%.
As to `Cc1nc(C2(NCC(=O)NCCc3cccs3)CCCC2)no1`, the Percent Effect was -4.38%.
Next, `CO[C@H]1CN(C(=O)c2ccccn2)[C@@H]2CCCO[C@H]12`: -2.25%; `CCO[C@@H]1CO[C@@]2(CCCN(C(=O)c3ccc(OC)c(F)c3)C2)C1`: -3.06%.
On to `CC(C)S(=O)(=O)c1nnc(CCNC(=O)OC(C)(C)C)o1`, for which the Percent Effect was -5.3%.
For `CCc1c(C(=O)NC2CCS(=O)(=O)C2)cnn1-c1ccc(F)cc1` (centres undefined), the Percent Effect came to 8.21%.
Next, `CCn1nccc1CNC(=O)NC1CCCCC1`: -7.18%.
Next, `CN(Cc1ccsc1)C(=O)Nc1cccnc1N1CCCC1`: -7.38%; `CCCC1(CO)CCCN(c2ncccc2F)C1` (centres undefined): -1.16%.
Next, `Cc1nc[nH]c1-c1nc2cc(S(=O)(=O)N3CCCC3)ccc2n1C`: 6.86%; `CCNC(=O)N(C)Cc1ccc(SC)c(OC)c1`: 4.49%.
In the case of `COCC(=O)N1CCC(c2nc3ccc(-c4ccccc4)cn3n2)CC1`, the Percent Effect was -1.19%.
Next, `CC(C(=O)NCc1ccnc(N2CCN(C)CC2)c1)n1cccn1` (centres undefined): 7.14%; `CCc1c(C)nc2cc(C3CCN(Cc4ccccc4F)C3)nn2c1O` (centres undefined): -2.77%.
For the compound `O=C(COc1ccc(C(F)(F)F)cc1)NS(=O)(=O)c1cccnc1`, the Percent Effect was -1.5%.
Next, `CN(C)S(=O)(=O)c1ccc(OCCNCCn2cccn2)cc1`: -1.13%; `O=C(CN1CCCC(O)C1)NC(=O)NCc1cccs1` (centres undefined): -5.16%; `CCOc1ncccc1CNC(=O)N1CCCC1c1ccncc1` (centres undefined): -7.3%.

For the origin of these results see ChEMBL document CHEMBL3988442, “University of Dundee, Small-Polar-MMV Screening Library” (2021).
